From PubChem BioAssay AID485281 (National Center for Advancing Translational Sciences (NCATS), 2010)
Out of some 350,000 compounds screened, about 260 (0.074%) were called active. Roughly 8% stayed inconclusive and do not appear here. The entries come from a sample that favours actives as a whole. A number with no mark means an inactive call. The call rests on the fitted dose curve; in most records, active means well fitted inhibition curve with a large enough effect; inconclusive means small, poorly fitted or top-dose-only effect; inactive means no such curve, though single readings can be large or run the other way.

These compounds were tested against Ferritin light chain (Equus caballus) (UniProt P02791) (assay: qHTS Assay for Identification of Novel General Anesthetics). Settings: apoferritin/1-aminoanthracene competitive binding, fluorescence; series mostly up to 77.5 µM; activity change, negative = displacement: at the top concentration.
Description: Source: NIH Chemical Genomics Center [NCGC]
Assay Submitter: Roderic Eckenhoff, University of Pennsylvania
Screening Center PI: Christopher P. Austin, NIH
Probe Development: NIH Chemical Genomics Center [NCGC]
Anesthetic development has remained a largely empirical process. There are growing concerns about the cognitive effects of known general anesthetics and acceleration of the onset of neurodegenerative disease. The compounds' toxicity and multiple specific binding targets in the mammalian brain [4] has made them less attractive as drug leads. In this assay, a GABAergic mimetic model system, apoferritin and a profluorescent 1-aminoanthracene ligand (1-AMA), was used to construct a competitive binding assay for identification of novel general anesthetics. The assay was validated for 1-AMA using other known anesthetics, such as isoflurane (CID:3763) and propofol (CID: 4943), [6].
[1] S.L. Bianchi, T. Tran, C. Liu, S. Lin, Y. Li, J.M. Keller, R.G. Eckenhoff, and M.F. Eckenhoff, Brain and behavior changes in 12-month-old Tg2576 and nontransgenic mice exposed to anesthetics. Neurobiol Aging 29 (2008) 1002-10.
[2] Z. Xie, Y. Dong, U. Maeda, R.D. Moir, W. Xia, D.J. Culley, G. Crosby, and R.E. Tanzi, The inhalation anesthetic isoflurane induces a vicious cycle of apoptosis and amyloid beta-protein accumulation. J Neurosci 27 (2007) 1247-54.
[3] P. Honegger, and J.M. Matthieu, Selective toxicity of the general anesthetic propofol for GABAergic neurons in rat brain cell cultures.
[4] M.F. Eckenhoff, K. Chan, and R.G. Eckenhoff, Multiple specific binding targets for inhaled anesthetics in the mammalian brain. J Pharmacol Exp Ther 300 (2002) 172-9.
[5] C.A. Butts, J. Xi, G. Brannigan, A.A. Saad, S.P. Venkatachalan, R.A. Pearce, M.L. Klein, R.G. Eckenhoff, and I.J. Dmochowski, Identification of a fluorescent general anesthetic, 1-aminoanthracene. Proc Natl Acad Sci U S A 106 (2009) 6501-6.
[6] W.A. Lea, J. Xi, A. Jadhav, L. Lu, C.P. Austin, A. Simeonov, and R.G. Eckenhoff, A high-throughput approach for identification of novel general anesthetics. PLoS One 4 (2009) e7150.
Three uL of reagents (free 1-AMA (50% saturated solution of 1-aminoanthracene
in PBS) in columns 3, 4 as negative control and 1-AMA/apoferritin mixture (10 uM horse-spleen apoferritin in 50% saturated 1-aminoanthracene in PBS) in columns 1, 2, 5-48) was dispensed into 1536-well Greiner black assay plates. Compounds (23 nL) were transferred via Kalypsys pintool equipped with 1,536-pin array (10 nL slotted pins, V&P Scientific, San Diego, CA). Titration of the positive control, propofol, were delivered via pin transfer from separate control plates to the 2nd column of each assay plate. The starting concentration of the control, dissolved in DMSO, was at 160 mM, followed by two-fold dilution points in duplicate, for a total of 16 concentrations. The plates were incubated for 10 min at room temperature, and then read on an EnVision HTS multilabel reader (Perkin-Elmer, Waltham, MA) (end point read, 3 min/plate) using Fura2 BFP excitation filter (380 nm, bandwidth 10 nm) and fluorescein emission filter (535 nm, bandwidth 25 nm) set. A LANCE/DELFIA dichroic mirror with a cutoff wavelength at 400 nm was used to maximize signal accuracy and strength. […] Activity was computed as the normalized fluorescence response relative to free 1-AMA and 1-AMA/apoferritin complex values. […]
Further: nearly all actives have a fitted effect of over 20% in size.
On the % scale 0 is the no-effect control and ±100 the full control effect; potency means the concentration at half of the fitted maximal effect.

Chain of Ferritin light chain (Equus caballus) (P02791 2-175 limits assumed): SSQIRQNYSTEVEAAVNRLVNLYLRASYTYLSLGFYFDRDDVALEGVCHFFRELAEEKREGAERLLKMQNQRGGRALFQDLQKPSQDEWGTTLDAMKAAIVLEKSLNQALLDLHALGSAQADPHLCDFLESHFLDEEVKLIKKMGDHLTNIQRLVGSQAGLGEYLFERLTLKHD

SMILES | Potency | activity change, negative = displacement [%]
CCOCCCNC(=O)c1c(NC(=O)c2nc(SC)ncc2Cl)sc2c1CCCC2 | – | 173
COC(=O)c1ccccc1NC(=O)c1cc(-c2ccccc2O)no1 | – | 164
CCc1ccccc1NC(=O)c1sc2nc3c(cc2c1N)CN(Cc1ccccc1)CC3 | – | 62.1
C[C@H]1C/C=C/[C@@H]2[C@@H]3O[C@]3(C)[C@@H](C)[C@H]3[C@H](Cc4ccccc4)NC(=O)[C@]32OC(=O)O/C=C/[C@](C)(O)C1=O | – | -9.63
N[C@@H](Cc1c[nH]c2ccccc12)c1nnc(SCc2c(F)cccc2Cl)o1 | 28.2 µM (active) | –
